Out of some 66,000 compounds screened, about 960 (1.5%) showed an effect of 50% or more. This excerpt belongs to a sample that is enriched for strong results.
System: Trypanosoma brucei
Assay: Trypanosoma brucei 72 hour study
Format: functional, organism-based
Set-up: scale not given: in the data most compounds retested in dose-response had high values

Compound: OC1(CNCCCN2CCCc3ccccc32)CNCCOC1 (centres undefined)
- Percent Effect (30.3 µM, […]): 12.14%

Compound: OC1(CNCCN2CCCc3ccccc32)CCNC1 (centres undefined)
- Percent Effect (30.3 µM, […]): 6.012%

Compound: OC1(CNCCCN2CCc3ccccc32)CCNC1 (centres undefined)
- Percent Effect (30.3 µM, […]): 99.09%

Compound: Cl.O=C(CCn1c(C(F)(F)F)cc2cccnc21)N1CCOCC1
- Percent Effect (30.3 µM, […]): -52.3%

Compound: CN(CCOc1cccc(F)c1)Cc1nc2c(cnn2C)c(=O)[nH]1
- Percent Effect (30.3 µM, […]): -16.26%

Compound: Cc1cnc(NC(=O)c2csc(NCC(C)C)n2)s1
- Percent Effect (30 µM, 30.03 µM): 4.824%

Compound: Cc1cs/c(=N/C(=O)c2csc(NCC(C)C)n2)[nH]1
- Percent Effect (30 µM, 30.03 µM): 86.34%

Compound: Cc1cc(O)c(OCC(=O)/N=c2\[nH]c(C)c(C)s2)cn1
- Percent Effect (30 µM, 30.03 µM): -31.23%

Compound: CC(C)CNc1nc(C(=O)/N=c2\[nH]nc(C(C)(C)C)s2)cs1
- Percent Effect (30 µM, 30.03 µM): -9.789%

Compound: Cc1cccc(NC(=O)c2csc(NCC(C)C)n2)n1
- Percent Effect (30 µM, 30.03 µM): -6.262%

Compound: Cc1[nH]/c(=N\C(=O)c2csc(NCC(C)C)n2)sc1C
- Percent Effect (30 µM, 30.03 µM): 99.84%

Compound: O=C(O)C(F)(F)F.O=C(c1cscn1)N1CC[C@@H]2[C@@H]1CCN2C1CCOCC1
- Percent Effect (30.3 µM, […]): -53.41%

Compound: O=C(O)C(F)(F)F.O=C(c1ccccn1)N1CCc2ncc(Cn3cccn3)n2CC1
- Percent Effect (30.3 µM, […]): -7.142%

Compound: Cc1ccc(S(=O)(=O)N2C[C@H]3C[C@H](NC(=O)c4cnn(C)c4)[C@H]3C2)cc1
- Percent Effect (30.3 µM, […]): -2.175%

Compound: COc1c(CNCc2cccc(Cn3ccnc3C)c2)c(C)nn1C.Cl
- Percent Effect (30.3 µM, […]): -2.374%
- Percent Effect (10 mM, 10 mM as filed; unlikely as a test dose): -46.4%

Compound: CC(C)c1nc2c(n1C)CCN(Cc1nc(-c3ccoc3)no1)C2
- Percent Effect (30.3 µM, […]): -0.2084%

Compound: CC(C)c1nc2c(n1C)CCN(Cc1nc(-c3ccsc3)no1)C2
- Percent Effect (30 µM, 30.03 µM): 59.36%

Compound: Cn1c(C2CC2)nc2c1CCN(Cc1nc(-c3ccsc3)no1)C2
- Percent Effect (30.3 µM, […]): -7.992%

Compound: COc1ccc(CN(C)[C@@H]2COC[C@H]2c2ccc(F)cc2)c(OC)c1.O=C(O)CC(O)(CC(=O)O)C(=O)O
- Percent Effect (30.3 µM, […]): 4.622%

Compound: Br.CCOc1ccc(N(CC(=O)c2ccccc2)C2=NCCCCC2)cc1
- Percent Effect (30 µM, 30.03 µM): 25.81%

Compound: COc1ccccc1CN1C[C@@H]2CN(C(C)=O)CCO[C@@H]2C1.O=C(O)C(F)(F)F
- Percent Effect (30.3 µM, […]): -77.53%

Compound: CN(Cc1nc(N2CCCC2)ncc1-c1ccncc1)C(=O)C(C)(C)C.Cl
- Percent Effect (30.3 µM, […]): 34.69%

Compound: Cc1ccc(OC2(C(=O)N(C)Cc3ccoc3)CCNCC2)cc1
- Percent Effect (30.3 µM, […]): 91.09%

Compound: Cc1ccc(OC2(C(=O)NC(C)Cc3ccncc3)CCNCC2)cc1 (centres undefined)
- Percent Effect (30 µM, 30.03 µM): -4.697%

Compound: O=C(N[C@@H]1CCCNC1)C1(Oc2ccc(Cl)cc2)CCNCC1
- Percent Effect (30 µM, 30.03 µM): -80.08%

Compound: CN(C)C(=O)C1(Oc2ccc(Cl)cc2)CCNCC1
- Percent Effect (30.3 µM, […]): -28.66%

Compound: CN(Cc1ccoc1)C(=O)C1(Oc2ccc(Cl)cc2)CCNCC1
- Percent Effect (30.3 µM, […]): 99.82%

Compound: CN(Cc1ccncn1)C(=O)C1(Oc2ccc(Cl)cc2)CCNCC1
- Percent Effect (30.3 µM, […]): -35.89%
